# TIM10 inh: TIM10 yeast growth inhibition. S. cerevisiae TIM10 strain growth, BacTiter-Glo luminescence, 24 h. inhibition, % at 10 µM. 330,000 compounds, 1.4% hits. AID 463195;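 active = inhibition of 40% or more at the single tested concentration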;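 note: wild-type TIM10 isogenic control strain grown at permissive 25 °C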
# NLRP3 yeast inh: NALP3 inhibition in yeast; 330,000 compounds, 0.39% hits; inhibition, % at 10 µM; Yeast reconstituted NLRP3/ASC/caspase-1, beta-gal luminescence, 24 h;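 active = inhibition of 50% or more; inactive = inhibition below 50%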;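 note: plate controls were induced DMSO wells for no effect and uninduced yeast grown without galactose for full effect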
# tim10-1 inh: inhibits growth of tim10-1 mutant yeast | S. cerevisiae tim10-1 ts strain growth, BacTiter-Glo, 24 h | inhibition, % at 20 µM | 330,000 compounds, 2.2% hits | AID 463190;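 active = inhibition of at least 40%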;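 note: mutant grown at 25 °C; 0% = DMSO wells with yeast and 100% = wells holding no yeast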
# tim23-1 inh: inhibits growth of tim23-1 mutant yeast. 330,000 compounds, 1.3% hits. inhibition, % at 20 µM. S. cerevisiae tim23-1 growth, BacTiter-Glo luminescence, 24 h;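 active = growth inhibition of the mutant yeast at or above 50%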;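 note: temperature-sensitive mutant grown at 25 °C; plate controls were DMSO-treated mutant yeast for no effect and medium wells lacking yeast for full effect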
# NALP1 yeast inh: blocks the NALP1 inflammasome reconstituted in yeast; S. cerevisiae NALP1/ASC/caspase-1 growth, X-gal OD620, 72 h; inhibition, % at 10 µM; 280,000 compounds, 0.61% hits; AID 2071; in the data active = inhibition mostly above about 24%, no sharp cut-off; inactive = mostly below about 32%
# tim10-1 conf: confirmation of tim10-1 mutant yeast growth inhibitors. inhibition, % at 20 µM. S. cerevisiae tim10-1 ts strain growth, BacTiter-Glo, 24 h. AID 463213. shares compounds with tim10-1 inh. 7,400 compounds, 56% hits;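 active = inhibition of yeast growth at or above a set limit in either of two repeat tests at 20 µM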;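 note: tim10-1 mutant grown at permissive 25 °C to find synthetic lethal compounds; 0% = DMSO yeast wells and 100% = medium wells without yeast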
# TIM10 conf: confirmation of TIM10 yeast growth inhibitors | S. cerevisiae tim10 strain growth, BacTiter-Glo luminescence, 24 h | shares compounds with TIM10 inh | inhibition, % at 10 µM | AID 463215 | 4,600 compounds, 63% hits;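 active = inhibition of yeast growth at or above a set limit in either of two replicates at 10 µM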;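 note: this counterscreen used the strain with wild-type TIM10; 0% = yeast with DMSO and 100% = medium wells lacking yeast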
# tim23-1 confirm: confirmation of tim23-1 mutant yeast growth inhibitors. shares compounds with tim23-1 inh. S. cerevisiae tim23-1 growth, BacTiter-Glo luminescence, 24 h. inhibition, % at 20 µM. 4,400 compounds, 83% hits;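 active = inhibition above about 39% in either of two replicate wells at 20 µM, limit read from the data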;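 note: temperature-sensitive tim23-1 mutant grown at 25 °C; 0% = DMSO wells with yeast and 100% = medium wells without yeast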
# Starred values were filed as active, the others as inactive; / = not tested or not shown. Only some compounds are listed: those with a hit (about 4% of all), similar ones and a draw of the others.
SMILES,TIM10 inh,NLRP3 yeast inh,tim10-1 inh,tim23-1 inh,NALP1 yeast inh,tim10-1 conf,tim23-1 confirm,others
Cc1ccccc1OCc1ccc(C(=O)N2CCOCC2)o1,12,20,-7,3,4,/,/,
O=C(CSc1nc2ccccc2s1)N/N=C/c1cc([N+](=O)[O-])ccc1O,0,-7,2,19,11,/,/,
Cc1ccc(C(=O)OCC(=O)N(C)c2ccccc2)cc1C,33,17,41*,53*,12,38*,36,
NC(=O)c1cc(Cc2ccccc2)sc1NC(=O)c1ccco1,40*,6,50*,60*,-4,48*,73*,TIM10 conf=28
Cc1ccc(S(=O)(=O)CC(=O)c2cc3cccc(C)c3oc2=O)cc1,1,5,42*,53*,3,-23,32,
Cc1ccccc1OCCN(C#N)c1nc(N(C)C)nc(N(C)C)n1,-4,20,18,15,5,/,/,
O=C(NC(=S)NC1CCCCC1)c1ccccc1[N+](=O)[O-],21,5,45*,63*,-1,26,48*,
Cc1cccnc1Nc1nc(-c2ccc(F)cc2)cs1,37,1,20,47,3,/,/,
O=S(=O)(NC12CC3CC(CC(C3)C1)C2)c1ccc(F)cc1,12,32,48*,55*,10,30*,49*,
CC(C)Cn1c2c(c(O)c(C(=O)Nc3ncccc3O)c1=O)CCCC2,50*,19,40*,55*,-14,43*,61*,TIM10 conf=57*
CCOC(=O)CN(C(=O)COc1ccc2c(C)cc(=O)oc2c1)c1ccc(OCC)cc1,10,8,18,-3,17,/,/,
N#CC(c1cccc(Cl)c1)c1ccc2c(C(F)(F)F)cc(C(F)(F)F)nc2n1 (stereo not given),75*,12,88*,79*,24,70*,72*,TIM10 conf=65*
NC(=O)C1Cc2ccccc2CN1S(=O)(=O)c1cccs1 (stereo not given),9,3,15,9,-10,/,/,
CC(=O)Nc1ccc(NC(=O)c2sc3nc4n(c(=O)c3c2C)CCCCC4)cc1,10,14,14,15,1,/,/,
CCOC(=O)c1cc(NC(=O)Nc2ccccc2Cl)c(C)nc1C,21,24,31,7,8,/,/,
CCN1CCN(C(=O)c2cn(CCOC)c(=O)c3c2c2ccccc2n3C)CC1,2,0,6,-12,20,/,/,
Cc1cccc(NC(=S)Nc2cccc(C(F)(F)F)c2)n1,8,18,20,35,-27,/,/,
N/C(=N\OC(=O)C12CC3CC(CC(C3)C1)C2)c1ccccc1,79*,13,65*,70*,-5,54*,71*,TIM10 conf=78*
Cc1ccc(CSC2=Nc3ccccc3C3=NC(=O)CN23)cc1,14,19,-35,36,-16,/,/,
Cc1cc2cc(C=C(C#N)C#N)c(Cl)nc2cc1C,38,18,55*,62*,60*,56*,66*,
CCCCCCCCC/C(=N\O)c1ccccn1,72*,46,48*,65*,5,17,70*,TIM10 conf=-3
Cc1ccc(Nc2ncccc2C(N)=O)cc1[N+](=O)[O-],43*,9,24,56*,30,/,69*,TIM10 conf=40*
CCOC(=O)c1nn(-c2ccccc2C)c(=O)c2c(N)scc12,-6,15,18,5,17,/,/,
O=C(CN1CCC(n2nnc3cc(C(F)(F)F)ccc32)CC1)N1CCc2ccccc21,24,23,46*,48,5,36*,/,
CCCC(=O)NC(=S)Nc1ccccc1N1CCOCC1,22,-1,34,28,17,/,/,
CCn1c(/C=C/c2cc(Br)ccc2O)nc2ccccc2c1=O,58*,23,67*,63*,3,69*,75*,TIM10 conf=59*
CCOc1cccc(CNc2ccc(O)cc2)c1OCc1ccc(Cl)cc1,21,21,43*,60*,22,32*,59*,

# Assay outcomes (PubChem)
